In the library only some 2.7% were active in any assay of this set; here they are far more common.
TGFb SMAD3 inh = inhibitors of TGF-b signaling | HepG2 CAGA-GFP TGF-b/SMAD3 reporter, GFP fluorescence, 18 h; TGF-beta stimulated, 500 pg/mL final | Potency, µM (top dose mostly 46.1 µM), usual class: inhibitors | hit rate 1.2% among 410,000 | AID 588855; note: nearly all actives have a fitted effect of over 65% in size
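Inhibition of TGF-beta-driven CAGA-GFP reporter expression in HEPG2 cells is measured by cellular GFP fluorescence after 18 h stimulation with 500 pg/mL recombinant TGF-beta in 1% FBS medium at 37 degrees C.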
S2 tox = cell viability loss in ATXN counter-screen; S2 cells (HEK-293 line with an ATXN2-luciferase reporter) viability, CellTiter-Fluor protease fluorescence, 24 h; hit rate 0.49% among 400,000; Potency, µM (series often up to 56.7 µM), actives largely listed as cytotoxic; note: nearly all actives have a fitted effect of over 40% in size
ALOX12 inh = ALOX12 (human) lipoxygenase inhibition | Potency, µM (highest dose often 108 µM), usual class: inhibitors | hit rate 1.1% among 580,000 | purified 12hLO, xylenol orange hydroperoxide absorbance | P18054
Target sequence (P18054 whole entry, looked up): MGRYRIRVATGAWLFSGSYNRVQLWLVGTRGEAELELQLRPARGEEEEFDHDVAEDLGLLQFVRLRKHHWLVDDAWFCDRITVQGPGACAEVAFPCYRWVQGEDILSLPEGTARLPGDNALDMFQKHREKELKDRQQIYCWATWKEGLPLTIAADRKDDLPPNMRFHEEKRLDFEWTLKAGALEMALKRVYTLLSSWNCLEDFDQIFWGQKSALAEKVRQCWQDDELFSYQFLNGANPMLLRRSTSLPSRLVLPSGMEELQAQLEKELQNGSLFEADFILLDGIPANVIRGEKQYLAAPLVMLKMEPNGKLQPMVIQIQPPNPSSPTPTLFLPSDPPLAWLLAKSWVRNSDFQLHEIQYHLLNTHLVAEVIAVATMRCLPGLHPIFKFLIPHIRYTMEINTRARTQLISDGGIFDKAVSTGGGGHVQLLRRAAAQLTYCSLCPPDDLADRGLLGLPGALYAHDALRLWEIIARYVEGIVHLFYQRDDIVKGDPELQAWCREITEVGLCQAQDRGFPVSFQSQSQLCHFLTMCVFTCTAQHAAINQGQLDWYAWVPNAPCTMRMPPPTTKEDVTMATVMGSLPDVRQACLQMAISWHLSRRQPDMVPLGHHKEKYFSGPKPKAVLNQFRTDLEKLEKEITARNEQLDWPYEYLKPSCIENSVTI
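Purified human 12hLO at 150 nM in 25 mM Hepes, 0.01% Triton X-100, pH 7.0, preincubated 15 min at room temperature with compound. Reaction started with 40 uM arachidonic acid, 30 min at room temperature. Hydroperoxide measured by Fe-xylenol orange, 573/405 nm absorbance ratio.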
ATXN2 expr inh = ATXN2 expression inhibition; HEK-293 ATXN2-luciferase reporter, luminescence, 24 h; hit rate 0.72% among 360,000; AID 1745845; Potency, µM (series often up to 57 µM), actives largely listed as inhibitors; note: nearly all actives have a fitted effect of over 55% in size
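ATXN2-luciferase reporter cells (luciferase flanked by upstream and downstream ATXN2 gene portions) were treated 24 h at 37 °C with compounds at up to 57 uM. SteadyGlo luminescence gave expression; GF-AFC fluorescence gave viability.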
HepG2 tox = HepG2 cytotoxicity, counter-screen for TGF-b inhibitors. HepG2 CAGA-GFP viability, ATP luminescence, 18 h. Potency, µM (highest dose often 46.1 µM), most hits filed as cytotoxic. hit rate 0.76% among 410,000. AID 588856
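HepG2 CAGA-GFP cells (1000/well, DMEM with 1% FBS) received compound, then TGF-beta at 500 pg/mL final, and were incubated 18 hours at 37 degrees C. Viability was read by CellTiter-Glo luminescence. Media-only wells were set as complete cell-killing and DMSO as no toxicity.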
Of the large screens only hits and unclear results are named; the others gave an inactive call. Calls come from the whole dose curve; as a rule, active = well fitted curve in the direction sought with a large enough effect; inconclusive = small, poorly fitted or top-dose-only effect, or another doubt; inactive = no such curve, though single readings can be large; an effect the other way counts as inactive or inconclusive.

Cc1c(CC(=O)NCCCC(=O)O)c(=O)oc2cc3c(cc12)CCC(C)(C)O3	ALOX12 inh inconclusive, ATXN2 expr inh 3.16µM
O=C(Nc1ccc(-c2nc3ccccc3o2)c(O)c1)c1cc(-n2cnnc2)ccc1Cl	HepG2 tox 17.8µM
COc1cc(/C=C2\SC(c3ccc(C)cc3)=NC2=O)cc(OC)c1OC	ATXN2 expr inh inconclusive (no result: ALOX12 inh)
CN(C1CCCCC1)S(=O)(=O)c1ccc(=S)[nH]c1	S2 tox inconclusive, ALOX12 inh 40µM
Cc1ccc(/C=N/NC(=O)c2cccc(Br)c2)s1	none (no result: TGFb SMAD3 inh, S2 tox, ATXN2 expr inh, HepG2 tox)
COc1ccc2c(c1)c(=O)c(C(=O)c1ccc(C)cc1)cn2Cc1ccccc1F	TGFb SMAD3 inh inconclusive, S2 tox 25µM, ATXN2 expr inh inconclusive
O=C(NC(Cc1ccccc1)c1ccccc1)C1CCCO1 (configuration not stated)	none (no result: TGFb SMAD3 inh, S2 tox, ATXN2 expr inh, HepG2 tox)
COc1ccc(CNCCC(c2ccc(C)cc2)c2ccco2)cc1 (configuration not stated)	ALOX12 inh inconclusive (no result: TGFb SMAD3 inh, S2 tox, ATXN2 expr inh)
Cc1ccn2cc(-c3ccc(O)c(O)c3)nc2c1	TGFb SMAD3 inh 11µM, S2 tox inconclusive, ALOX12 inh inconclusive (no result: ATXN2 expr inh)
CSc1ccc(/C=C(/C#N)S(=O)(=O)c2ccc(C)cc2)cc1	none (no result: TGFb SMAD3 inh, S2 tox, ATXN2 expr inh, HepG2 tox)
C/C(=N/NC(N)=S)C1=CC(C)(C)CCC1	ALOX12 inh 6.3µM (no result: TGFb SMAD3 inh, S2 tox, ATXN2 expr inh, HepG2 tox)
CC(=O)NC1C(=O)N(CCOc2cccc(C)c2)c2ccc(C)cc21 (configuration not stated)	none (no result: TGFb SMAD3 inh, S2 tox, ATXN2 expr inh, HepG2 tox)
O=C(Nc1cccc(S(=O)(=O)Nc2ccc(Cl)cc2)c1)c1ccc(Cl)nc1	TGFb SMAD3 inh 14.1µM, S2 tox inconclusive, ALOX12 inh inconclusive, ATXN2 expr inh inconclusive
O=S(=O)(c1ccccc1)N1CCN(CCOc2ccc(F)cc2)CC1	S2 tox inconclusive (no result: ATXN2 expr inh)
O=C(Nc1ccc(-c2nc3ccccc3o2)cc1)c1cc(-n2cnnc2)ccc1Cl	S2 tox inconclusive, ATXN2 expr inh inconclusive
CC1=NOC2(C1)N(C)c1ccccc1C2(C)C (configuration not stated)	none
CCCCn1nc(C(=O)N2CCC(n3c(=O)[nH]c4ccccc43)CC2)c2ccccc2c1=O	none (no result: TGFb SMAD3 inh, S2 tox, ATXN2 expr inh, HepG2 tox)
CCN1CCCC1CNC(=O)c1cc2c(-c3cccc(OC)c3)nn(C)c2s1 (configuration not stated)	S2 tox inconclusive
O=C(O)/C=C/c1cn(Cc2ccccc2)nc1-c1ccccc1	none
COC(=O)c1c(N)n(CCCN2CCOCC2)c2nc3ccccc3nc12	none
O=C(CC(c1ccc(Cl)cc1)C1CCCC1=O)c1ccccc1 (configuration not stated)	none (no result: TGFb SMAD3 inh, S2 tox, ATXN2 expr inh, HepG2 tox)
Cc1ccnc2c(Cl)ccc(Cl)c12	none (no result: S2 tox, ALOX12 inh, ATXN2 expr inh)
O=C(CCc1c[nH]c2ccccc12)N1CCCCCC1	none (no result: TGFb SMAD3 inh, S2 tox, ATXN2 expr inh, HepG2 tox)
COc1ccc(C)cc1NC(=O)CSc1ccc(-c2ccccn2)nn1	TGFb SMAD3 inh inconclusive, S2 tox inconclusive, ATXN2 expr inh 14.1µM
Cc1nnc(NC(=O)CN2CCN(c3cccc(C)c3C)CC2)s1	none (no result: TGFb SMAD3 inh, S2 tox, ATXN2 expr inh, HepG2 tox)
O=[N+]([O-])c1ccc(O)c(/C=N\N=C2c3ccccc3-c3ccccc32)c1	TGFb SMAD3 inh 2.8µM, S2 tox inconclusive, ATXN2 expr inh 22µM
Cc1ccc(-c2nn(-c3ccccc3)cc2C2SCC(=O)N2Cc2ccccc2)o1 (configuration not stated)	TGFb SMAD3 inh inconclusive, ALOX12 inh 32µM
O=C(NCCCN1CCN(c2ccc(F)cc2)CC1)c1cc2c(s1)-c1ccccc1OC2	TGFb SMAD3 inh inconclusive, S2 tox inconclusive, ALOX12 inh inconclusive, ATXN2 expr inh 28µM
CCc1cccc(C)c1NC(=O)CCCn1c(C)c2cnn(-c3ccccc3)c(=O)c2c1C	none (no result: S2 tox, ATXN2 expr inh)
COc1ccc(C(CCNCc2ccc(OC(C)C)cc2)C(C)C)cc1 (configuration not stated)	TGFb SMAD3 inh inconclusive, S2 tox inconclusive, ALOX12 inh inconclusive, ATXN2 expr inh inconclusive, HepG2 tox 22µM
O=C(O)Cn1ccc2cc(OCCc3cccc(-c4cccc(F)c4)c3)cnc21	ALOX12 inh 50µM (no result: TGFb SMAD3 inh, S2 tox, ATXN2 expr inh, HepG2 tox)
CN(C)CCCN1c2ccc([N+](=O)[O-])cc2CCc2cc([N+](=O)[O-])ccc21	TGFb SMAD3 inh inconclusive, S2 tox inconclusive, ALOX12 inh 31.6µM, ATXN2 expr inh inconclusive
Cc1cc(NS(=O)(=O)c2ccc(NC(=O)Nc3ccccc3)cc2)no1	none

Bioassay records from PubChem BioAssay.
